Experimental data: PubChem BioAssay (Tox21)
Inconclusive results are not listed. Active and inactive are the calls of the source. Unless noted, calls come from the whole dose curve; as a rule, active = well fitted curve in the direction sought with a large enough effect in the repeat runs; inconclusive = weak or mixed curves; inactive = no such curve, though single readings can be large; an effect the other way counts as inactive or inconclusive.

How the values were obtained:
[1] = A CellTox Green Cytotoxicity Assay to monitor cytotoxicity in HEK293 cells - 32 hour (AID 1224881); note: nearly all actives have a fitted effect of over 40% in size
Method in brief: (§1)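 Cytotoxicity was tracked continuously in HEK293 cells by a DNA-binding dye excluded from viable cells. Compounds were transferred in DMSO 5 h after seeding; fluorescence was recorded at intervals up to 40 h.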

[2] = A CellTox Green Cytotoxicity Assay to monitor cytotoxicity in HepG2 cells - 0 hour (AID 1224882); note: nearly all actives have a fitted effect of over 35% in size
Method in brief: (§2)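 Real-time, homogeneous cytotoxicity readout: dead-cell DNA staining by CellTox Green in HepG2 monolayers, fluorescence measured at timed intervals up to 40 h of continuous compound exposure.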

[3] = A CellTox Green Cytotoxicity Assay to monitor cytotoxicity in HepG2 cells - 32 hour (AID 1224883); note: nearly all actives have a fitted effect of over 50% in size
Method in brief: as §2

[4] = A CellTox Green Cytotoxicity Assay to monitor cytotoxicity in HEK293 cells - 8 hour (AID 1224884); note: nearly all actives have a fitted effect of over 35% in size
Method in brief: as §1

[5] = qHTS RealTime-Glo MT Cell Viability Assay in HepG2 cells - 16 hour (AID 1224885); note: nearly all actives have a fitted effect of over 50% in size
Method in brief: (§3)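 Viability was tracked continuously by NanoLuc luminescence from prosubstrate reduced by living HepG2 cells, at successive time points over 40 h of compound exposure. Cells with reagent were preincubated 5 h at 37 °C before compound addition.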

[6] = qHTS RealTime-Glo MT Cell Viability Assay in HEK293 cells - 24 hour (AID 1224886); note: top concentration of the series differs between compounds; nearly all actives have a fitted effect of over 50% in size
Method in brief: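 Viability tracked continuously by luminescence as live cells reduce a prosubstrate for NanoLuc; HEK293 cells preincubated 5 h, compound-treated at 37 C, and read at 0, 8, 16, 24, 32 and 40 h.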

[7] = qHTS RealTime-Glo MT Cell Viability Assay in HEK293 cells - 8 hour (AID 1224887); note: top concentration of the series differs between compounds; nearly all actives have a fitted effect of over 50% in size
Method in brief: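 Nonlytic bioluminescent viability monitoring. HEK293 at 600 cells/well with reagent; 5 h settle; compound transfer by pintool; plates held at 37 C and read at set time points.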

[8] = A CellTox Green Cytotoxicity Assay to monitor cytotoxicity in HEK293 cells - 16 hour (AID 1224888); note: nearly all actives have a fitted effect of over 35% in size
Method in brief: as §1

[9] = qHTS RealTime-Glo MT Cell Viability Assay in HepG2 cells - 0 hour (AID 1224889); note: nearly all actives have a fitted effect of over 50% in size
Method in brief: as §3

[10] = A CellTox Green Cytotoxicity Assay to monitor cytotoxicity in HepG2 cells - 8 hour (AID 1224890); note: nearly all actives have a fitted effect of over 45% in size
Method in brief: as §2

[11] = qHTS assay to identify small molecule antagonists of the estrogen receptor alpha (ER-alpha) signaling pathway using the BG1 cell line in the presence of 0.1 nM 17-beta-estradiol - cell viability counter screen (AID 1259241); note: nearly all actives have a fitted effect of over 40% in size
Method in brief: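 In this screen, hormone-deprived VM7Luc4E2 cells were seeded at 4,000 per well, dosed with compound and 0.1 nM estradiol final, and incubated 22 hr at 37C and 5% CO2; fluorogenic live-cell protease signal reported viability.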

[12] = qHTS assay to identify small molecule antagonists of the androgen receptor (AR) signaling pathway using the MDA cell line in the presence of 0.5 nM R1881 - cell viability counter screen (AID 1259242); note: nearly all actives have a fitted effect of over 45% in size
Method in brief: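 Cytotoxicity toward MDA-kb2 cells is measured by CellTiter-Fluor live-cell protease fluorescence after 16 hr compound exposure at 37C in the presence of 0.5 nM R1881 stimulator.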

[13] = target: Estrogen receptor (Homo sapiens) (UniProt P03372); experiment: qHTS assay to identify small molecule antagonists of the estrogen receptor alpha (ER-alpha) signaling pathway using the BG1 cell line in the presence of 0.1 nM 17-beta-estradiol (AID 1259244); note: nearly all actives have a fitted effect of over 50% in size
Estrogen receptor (Homo sapiens), sequence (P03372 whole entry, looked up): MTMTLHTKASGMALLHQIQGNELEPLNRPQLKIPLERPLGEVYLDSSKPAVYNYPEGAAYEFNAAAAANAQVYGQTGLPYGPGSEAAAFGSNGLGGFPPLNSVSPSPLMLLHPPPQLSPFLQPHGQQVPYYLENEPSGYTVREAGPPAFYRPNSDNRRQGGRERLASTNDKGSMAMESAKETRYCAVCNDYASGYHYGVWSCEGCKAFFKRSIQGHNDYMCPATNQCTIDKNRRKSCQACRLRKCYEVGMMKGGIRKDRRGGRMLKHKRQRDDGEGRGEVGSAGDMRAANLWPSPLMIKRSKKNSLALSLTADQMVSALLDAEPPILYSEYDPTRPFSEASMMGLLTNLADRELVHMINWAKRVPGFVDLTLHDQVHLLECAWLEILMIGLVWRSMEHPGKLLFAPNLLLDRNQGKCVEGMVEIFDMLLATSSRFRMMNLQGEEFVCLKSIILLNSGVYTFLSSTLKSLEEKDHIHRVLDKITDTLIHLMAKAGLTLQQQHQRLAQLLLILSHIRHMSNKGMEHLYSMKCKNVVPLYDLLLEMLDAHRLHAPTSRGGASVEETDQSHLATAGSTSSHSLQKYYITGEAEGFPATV
Method in brief: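 After 5 days in hormone-depleted medium (charcoal-stripped serum, no phenol red), VM7Luc4E2 cells were seeded, incubated 24 h, then co-treated with compound and 0.1 nM (final) estradiol for 22 h before luminescence detection.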

[14] = qHTS assay to identify small molecule phospholipidosis (PLD) inducers (AID 1259344; active = well fitted curve in the direction sought with a large enough effect; an effect the other way counts as inactive or inconclusive)
Method in brief: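 Fluorescent phospholipid staining (LipidTOX Red) measured by automated microscopy in fixed HepG2 cells after 24 h treatment; nuclei counterstained with Hoechst 33342; amiodarone as reference inducer.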

[15] = qHTS assay to identify small molecule HDAC inhibitors (AID 1259364); note: top concentration of the series differs between compounds; nearly all actives have a fitted effect of over 45% in size
Method in brief: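 Homogeneous cell-based luminescent assay of endogenous class I/II HDAC activity; HCT-116 cells, 2 h compound exposure, 30 min HDAC-Glo development at RT.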

[16] = qHTS assay to identify small molecule HDAC inhibitors - cell viability counter screen (AID 1259365)
Method in brief: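 Measured quantity is CellTiter-Glo luminescence from wild-type HCT-116 cells after compound incubation of 2hr at 37C, 5% CO2; reagent developed 30min at room temperature.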

[17] = qHTS assay to identify small molecule agonists of the sonic hedgehog signaling (Shh) pathway - cell viability counter screen (AID 1259366); note: nearly all actives have a fitted effect of over 50% in size
Method in brief: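 In quantitative high-throughput format, 3T3 Gli1-Luc cells were exposed to compounds for 24hr and multiplexed for viability using CellTiter-Fluor, incubated 1hr at 37C before the fluorescence read.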

[18] = qHTS assay to identify small molecule antagonists of the sonic hedgehog signaling (Shh) pathway - cell viability counter screen (AID 1259367); note: nearly all actives have a fitted effect of over 55% in size
Method in brief: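 Using CellTiter-Fluor, viability of Gli1-Luc reporter 3T3 cells is read by fluorescence in the wells used for the Shh luciferase assay. Treatment lasts 23 hr with conditioned medium, then reagent 1 hr at 37C.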

[19] = qHTS assay to identify small molecule agonists of the sonic hedgehog signaling (Shh) pathway (AID 1259368; calls by dose curve;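 note: NIH/3T3-derived 3T3Gli1-Luc cells carrying a stable Gli1-driven firefly luciferase reporter; series mostly up to about 92 µM; nearly all actives have a fitted effect of over 15% in size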)
Method in brief: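 Steps: seed 3T3 Gli1-Luc cells, incubate 4 hr at 37 C, pin-transfer compounds in DMSO alongside a positive control, incubate 24 hr, add luciferase detection reagent, wait 30 min at room temperature, read luminescence.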

[20] = target: Androgen receptor (Homo sapiens) (UniProt P10275); experiment: qHTS assay to identify small molecule antagonists of the androgen receptor (AR) signaling pathway using the MDA cell line in the presence of 0.5 nM R1881 (AID 1259243); note: nearly all actives have a fitted effect of over 50% in size
Androgen receptor (Homo sapiens), sequence (P10275 whole entry, looked up): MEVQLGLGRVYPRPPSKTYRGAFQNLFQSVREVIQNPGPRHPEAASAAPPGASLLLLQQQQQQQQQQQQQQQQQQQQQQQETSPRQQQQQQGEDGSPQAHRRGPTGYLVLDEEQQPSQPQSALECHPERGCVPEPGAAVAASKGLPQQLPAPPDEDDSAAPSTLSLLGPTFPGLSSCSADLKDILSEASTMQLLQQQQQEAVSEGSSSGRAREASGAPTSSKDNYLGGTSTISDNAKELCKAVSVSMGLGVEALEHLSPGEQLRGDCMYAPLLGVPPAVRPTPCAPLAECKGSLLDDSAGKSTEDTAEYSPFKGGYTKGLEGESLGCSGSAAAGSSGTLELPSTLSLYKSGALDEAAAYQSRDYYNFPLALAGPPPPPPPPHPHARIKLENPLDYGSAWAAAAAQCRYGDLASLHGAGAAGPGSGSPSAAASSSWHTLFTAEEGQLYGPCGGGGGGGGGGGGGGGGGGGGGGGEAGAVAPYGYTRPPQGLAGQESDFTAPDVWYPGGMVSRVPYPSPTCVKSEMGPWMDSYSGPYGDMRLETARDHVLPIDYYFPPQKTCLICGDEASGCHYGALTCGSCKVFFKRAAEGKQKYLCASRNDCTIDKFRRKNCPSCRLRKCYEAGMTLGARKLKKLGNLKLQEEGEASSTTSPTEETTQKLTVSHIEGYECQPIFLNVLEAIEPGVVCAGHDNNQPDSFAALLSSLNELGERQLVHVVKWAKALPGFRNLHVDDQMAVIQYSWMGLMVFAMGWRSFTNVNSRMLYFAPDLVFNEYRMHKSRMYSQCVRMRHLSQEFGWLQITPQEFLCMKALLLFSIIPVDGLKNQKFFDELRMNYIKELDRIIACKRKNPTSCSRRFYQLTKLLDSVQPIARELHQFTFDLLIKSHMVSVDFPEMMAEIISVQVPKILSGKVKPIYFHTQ
Method in brief: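 Steps: seed MDA-kb2 cells, incubate 5 hr at 37C; pin-transfer compounds in DMSO; add R1881 to 0.5 nM final; incubate 16 hr; add ONE-Glo, wait 30 min at room temperature; read luminescence.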
% is set by controls: 0 for no effect and ±100 for the full control effect.

CCOCC(O)COc1ccc(NC(=O)CC[S+](C)C)cc1 (centres undefined)
inactive: Potency [1] | Potency [2] | Potency [3] | Potency [4] | Potency [5] | Potency [6] | Potency [7] | Potency [8] | Potency [9] | Potency [10] | Potency [11] | Potency [12] | Potency [13] | Potency [14] | Potency [15] | Potency [16] | Potency [17] | Potency [18] | outcome [19]

CC(=O)OC[C@H]1O[C@@H](n2ncc(=O)[nH]c2=O)[C@H](OC(C)=O)[C@@H]1OC(C)=O
inactive: Potency [1] | Potency [2] | Potency [3] | Potency [4] | Potency [5] | Potency [6] | Potency [7] | Potency [8] | Potency [9] | Potency [10] | Potency [11] | Potency [12] | Potency [20] | Potency [13] | Potency [14] | Potency [15] | Potency [17] | Potency [18] | outcome [19]

CN(C)CCN(Cc1ccc(Cl)cc1)c1ccccn1
inactive: Potency [1] | Potency [2] | Potency [3] | Potency [4] | Potency [5] | Potency [6] | Potency [7] | Potency [8] | Potency [9] | Potency [10] | Potency [11] | Potency [12] | PLD induction [14] -3.78% [at 0.137 µM] | Potency [15] | Potency [16] | Potency [18] | outcome [19]

CC1CCC(=O)C1=O (centres undefined)
inactive: Potency [1] | Potency [2] | Potency [3] | Potency [4] | Potency [5] | Potency [6] | Potency [7] | Potency [8] | Potency [9] | Potency [10] | Potency [11] | Potency [12] | Potency [13] | Potency [15] | Potency [16] | Potency [17] | Potency [18] | outcome [19]

CCn1cc(C(=O)O)c(=O)c2cnc(N3CCNCC3)nc21
inactive: Potency [1] | Potency [2] | Potency [3] | Potency [4] | Potency [5] | Potency [6] | Potency [7] | Potency [8] | Potency [9] | Potency [10] | Potency [11] | Potency [12] | Potency [14] | Potency [15] | Potency [16] | Potency [17] | Potency [18] | outcome [19]

Cc1cc(N)c2cc(NC(=O)Nc3ccc4nc(C)cc(N)c4c3)ccc2n1
inactive: Potency [1] | Potency [2] | Potency [3] | Potency [4] | Potency [5] | Potency [6] | Potency [7] | Potency [8] | Potency [9] | Potency [10] | Potency [11] | Potency [12] | Potency [20] | Potency [15] | Potency [16] | outcome [19]

CCC(CC)Nc1ccc(C)c(C)c1
inactive: Potency [1] | Potency [2] | Potency [3] | Potency [4] | Potency [5] | Potency [6] | Potency [7] | Potency [8] | Potency [9] | Potency [10] | Potency [11] | Potency [12] | Potency [13] | Potency [15] | Potency [16] | Potency [17] | Potency [18] | outcome [19]

CCN(CC)CCNC(=O)c1cc(Br)c(N)cc1OC
inactive: Potency [1] | Potency [2] | Potency [3] | Potency [4] | Potency [5] | Potency [6] | Potency [7] | Potency [8] | Potency [9] | Potency [10] | Potency [11] | Potency [12] | Potency [13] | Potency [14] | Potency [15] | Potency [16] | Potency [17] | Potency [18] | outcome [19]
